{
  "source": "PubChem BioAssay (NCI)",
  "note": "This is part of a sample that, as a whole, favours compounds with a hit. Of some 83,000 tested, about 20% had one in any assay.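 Values shown are percent growth following 48 h exposure of cells in 96-well plates to a single concentration of compound; below 10 was considered active.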 Activity calls are given as the source filed them.",
  "data": [
    {"tested_on": "HL-60(TB) leukemia", "assay": "NCI-60 one-dose screen, 48 h (100 = growth as untreated, 0 = no growth, -100 = all killed)", "conditions": "10 µM unless noted", "values": [
      {"compound": "C=CCN1C(=O)c2cccc3c(N4CCOCC4)ccc(c23)C1=O", "growth": "-5.15% (active)"},
      {"compound": "CCCCCCCCCCCCCCCCCCOc1ccc(CC(=O)OCC[N+]2(C)CCCC2)cc1", "growth": "101% (inactive)"},
      {"compound": "CC1(C)NCCC[C@]2(C)[C@H]3C=CC4=C5C[C@](C)(CO)CC[C@]5(C)CC[C@@]4(C)[C@]3(C)CC[C@@H]12", "growth": "-52.8% [100 µM] (active)"},
      {"compound": "CCCCCCCCCCCCCCCCCCNC(=O)[C@H]1CSC(c2ccc(F)c(OC)c2)N1", "note": "(stereo not given in full)", "growth": "-68% (active)"},
      {"compound": "COc1cc(N=Nc2ccc(O)c3ncccc23)c2ncccc2c1", "growth": "-14.1% (active)"},
      {"compound": "c1cnc2[nH]cc(-c3nc(-c4ccsc4)cs3)c2c1", "growth": "104% (inactive)"},
      {"compound": "C[C@H](NC(=O)[C@@H]1CSSC[C@@H](NC(=O)Cc2nc3ccccc3cc2O)C(=O)NCC(=O)N1C)c1ccccc1", "growth": "32.1% (inactive)"},
      {"compound": "CCCCCCCCCCCCCCCCC(=O)O", "growth": "101% (inactive)"},
      {"compound": "O=C(Nc1nc2ccccc2s1)c1cc(-c2ccc(F)cc2)n2nc(-c3ccccc3)cc2n1", "growth": "107% (inactive)"},
      {"compound": "COc1cc(Cl)ccc1C", "growth": "107% (inactive)"},
      {"compound": "O=C(O)c1cn(C2CC2)c2cc(N3CCN(C(=O)N4CCOCC4)CC3)c(F)cc2c1=O", "growth": "90.3% (inactive)"},
      {"compound": "CC(O)/C=C/C=C/C(O)CC/C=C/C(=O)NCC(C)(C)O", "note": "(stereo not given)", "growth": "81.1% (inactive)"},
      {"compound": "Cc1ccc(C2NC(=S)N3C(c4ccc(C)cc4)NC(=S)N23)cc1", "note": "(stereo not given)", "growth": "-23.9% (active)"},
      {"compound": "CCN1C(=O)CC(SC2CC(=O)N(CC)C2=O)C1=O", "note": "(stereo not given)", "growth": "79.9% (inactive)"},
      {"compound": "CC[C@H](C)[C@H]1NC(=O)[C@@H](N[C@](C)(O)[C@@H](N)CC(C)C)[C@@H](C)OC(=O)[C@H](Cc2ccc(OC)cc2)N(C)C(=O)[C@@H]2CCCN2C(=O)[C@H](CC(C)C)NC(=O)[C@@H](C)C(=O)[C@H](C(C)C)OC(=O)C[C@@H]1O", "growth": "-27.7% (active)"},
      {"compound": "COc1cc(Cl)cc(-c2nn(C(=O)NS(=O)(=O)c3ccc(Cl)cc3)cc2-c2ccncc2)c1", "growth": "94.8% (inactive)"},
      {"compound": "CCOc1ccccc1C(=O)OCC(=O)Nc1cccc(S(=O)(=O)N(C)C)c1", "growth": "86.2% (inactive)"},
      {"compound": "Cc1ccc(C(=O)Nc2cccc(C#Cc3cccc4[nH]nc(N)c34)c2)cc1C(F)(F)F", "growth": "19.2% (inactive)"},
      {"compound": "COc1ccc(-n2nnc3c(sc4ccccc43)c2=O)cc1", "growth": "94.6% (inactive)"},
      {"compound": "CC(C)(C)n1cc(-c2ccnc(NCCCNS(=O)(=O)c3ccc(C(F)(F)F)cc3)c2)c(-c2cccc(F)c2)n1", "growth": "94.6% (inactive)"},
      {"compound": "c1ccc2cc(Cn3c[n+](Cc4ccc5ccccc5c4)c4ccccc43)ccc2c1", "growth": "-66.3% (active)"},
      {"compound": "COc1cccc(C2CC(=O)Nc3c2c(C)nn3-c2nc3ccccc3[nH]2)c1OC", "note": "(stereo not given)", "growth": "18.9% (inactive)"},
      {"compound": "COc1ccc2c(c1)O/C(=C\\c1cccc(OCC(=O)Nc3nc4ccccc4s3)c1)C2=O", "growth": "40.7% (inactive)"},
      {"compound": "CCCCc1oc2ccccc2c1C(=O)c1cc(I)c(OCCN(CC)CC)c(I)c1", "growth": "-62.9% (active)"},
      {"compound": "COc1cc(NC(=O)C2=C(N3CCOCC3)/C(=C/c3ccc(Cl)cc3)CC2)cc(OC)c1OC", "growth": "21.6% (inactive)"}
    ]}
  ]
}
